Assay outcomes: PubChem, University of Kansas High Throughput Screening Laboratory
Hits are enriched below; roughly 3.6% of the tested compounds scored in any of these assays.
Pf apPOL block = Pf-apPOL DNA polymerase inhibition. actives 0.25% (n = 210,000). Recombinant Pf-apPOL, molecular beacon fluorescence, 1.5 h. inhibition, % at 10 µM. AID 1794808
mHTT CaM bind = inhibitors of human mutant huntingtin-calmodulin interaction | P42858 | AlphaScreen His-mHTT/GST-CaM binding, luminescence | inhibition, % at 15 µM | actives 3.6% (n = 190,000) | AID 1671202;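 further: 0% = both proteins with DMSO and 100% = one protein alone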
Numbers without * were called inactive. No stated cut-off is given here; in the data, active means inhibition above about 50%; inactive means the rest.

`CCCNC(=O)c1cc2nc(-c3ccc([N+](=O)[O-])cc3)cc(C(F)(F)F)n2n1` gave Pf apPOL block 3 and mHTT CaM bind 1.
COc1ccc(-c2cc(C(F)(F)F)n3nc(C(=O)O)c(Cl)c3n2)cc1OC was read as Pf apPOL block 2 and mHTT CaM bind 83*.
Cc1cc(C)cc(C(=O)N2CCc3nc[nH]c3C2)c1 was read as Pf apPOL block -2 and mHTT CaM bind -1.
For Cn1nc(CC(=O)Nc2ccc(F)cc2F)c2ccccc2c1=O the results were Pf apPOL block -2 and mHTT CaM bind 1.
Screening O=C1Nc2ccccc2/C1=C\c1c(Cl)cccc1Cl returned Pf apPOL block 2 and mHTT CaM bind 49.
Screening C=CCn1c(=N)n(CC(=O)c2ccc(-c3ccccc3)cc2)c2ccccc21 returned Pf apPOL block -2 and mHTT CaM bind 52*.
`CCN1CCN(c2nc(Cc3ccccc3)nc3sc4c(c23)CCCC4)CC1` gave Pf apPOL block -6 and mHTT CaM bind 66*.
`CCc1ccc(S(=O)(=O)N2CCC(CN3CCCCCC3)CC2)cc1` gave Pf apPOL block 2 and mHTT CaM bind 100*.
Screening CCN1CCN(C/C=C/c2ccc(N(C)C)cc2)CC1 returned Pf apPOL block -2 and mHTT CaM bind 32.
`Cc1cc(C)c(S(=O)(=O)N2CCC(c3noc(-c4ccc(Cl)cc4)n3)CC2)c(C)c1` gave Pf apPOL block -4 and mHTT CaM bind -7.
Screening CC(=O)N1c2c(cc(Br)cc2S(=O)(=O)Nc2cccnc2)CC1C (stereo not drawn) returned Pf apPOL block -6 and mHTT CaM bind -4.
Screening Cc1ccc(S(=O)(=O)N2CCCC2c2nc(-c3ccc(F)cc3)no2)cc1Cl (stereo not drawn) returned Pf apPOL block -1 and mHTT CaM bind 0.
Fc1ccc(C2Nc3ccc(OC(F)(F)F)cc3C3C=CCC32)cc1 (stereo not drawn) was read as mHTT CaM bind 37.
For Cc1cc(C)nc(Nc2nc(C(=O)NCCn3nc(-c4ccco4)ccc3=O)cs2)n1 the results were Pf apPOL block 35 and mHTT CaM bind 62*.
Screening COc1ccc(C2=NOC(C(=O)Nc3ccc(F)cc3F)C2)cc1 (stereo not drawn) returned Pf apPOL block 1 and mHTT CaM bind -16.
`COc1cc2c(cc1OC)C(COc1ccccc1OC)N(C(=S)Nc1ccc([N+](=O)[O-])cc1)CC2` (stereo not drawn) gave Pf apPOL block -25 and mHTT CaM bind 30.
For CCCCN(CC)CCNS(=O)(=O)c1cc(Br)cc2c1N(C(=O)C1CC1)CC2 the results were Pf apPOL block -6 and mHTT CaM bind -1.
For COc1ccc(C2=C(Nc3ccc(C(N)=O)cc3)c3ccccc3C2=O)cc1 the results were Pf apPOL block -1 and mHTT CaM bind 38.
CCC1=NN(C(=O)c2ccc(Br)cc2)C(O)(c2ccc(OC)cc2)C1 (stereo not drawn) was read as Pf apPOL block -1 and mHTT CaM bind 59*.
`O=C(Nc1ccccc1)N1CCC(n2cnc3ccc(F)cc3c2=O)CC1` gave Pf apPOL block -3 and mHTT CaM bind -3.
`CC(=NNc1c(C)cccc1Cl)c1ccc(Oc2ncc([N+](=O)[O-])s2)cc1` gave Pf apPOL block 11.
`Cc1ccc(-c2nc(C3CCN(C(=O)c4cccc(Br)c4)CC3)no2)cc1` gave Pf apPOL block -2 and mHTT CaM bind 19.
Screening Cc1cc2c3c(c(Br)cc(S(=O)(=O)O)c3n1)C(=O)c1ccccc1-2 returned Pf apPOL block 2 and mHTT CaM bind 99*.
Screening Cn1c(-c2ccc(Cl)cc2)cnc1Sc1ncccc1[N+](=O)[O-] returned Pf apPOL block -60.
Screening COc1ccc(OC)c(Nc2ncc3c(n2)CCN(Cc2cccc(F)c2F)C3)c1 returned Pf apPOL block -2 and mHTT CaM bind 17.
Screening COc1cccc(/C=C2/C(=O)N(c3ccccc3)N=C2C)c1OC returned Pf apPOL block -2 and mHTT CaM bind 21.
`NC1=NC(c2ccc(Cl)cc2)=CC(c2ccc(F)cc2)S1` (stereo not drawn) gave mHTT CaM bind 68*.
O=C(NCCNC(=O)c1ccc(F)c(F)c1)c1ccc(NC(=O)c2ccc(F)cc2)cc1 was read as Pf apPOL block 38 and mHTT CaM bind 69*.
For Cn1c(=NN=c2oc3ccccc3n2C)oc2ccccc21 the results were Pf apPOL block 1.
O=C(c1ccc(C(F)(F)F)cc1)N1CCC(=O)N([C@H](COCc2ccc(Cl)cc2)Cc2ccccc2)CC1 was read as Pf apPOL block -7 and mHTT CaM bind 100*.
`Cc1nn(C(=O)CCN2C(=O)c3ccccc3C2=O)c(C)c1Br` gave Pf apPOL block 71* and mHTT CaM bind -3.
Cc1nccn1CCNC(=O)C(=O)Nc1cccnc1 was read as Pf apPOL block -1 and mHTT CaM bind -8.
